15 molecules from PubChem BioAssay (NCATS) can be followed below.

What all share (test): qHTS profiling for inhibitors of Plasmodium falciparum proliferation (AID 504749); note: nearly all actives have a fitted effect of over 60% in size
What all share (conditions): P. falciparum in erythrocytes, SYBR Green DNA, 72 h; series mostly up to 28.7 µM
For orientation: Quantitative high-throughput screening tests each substance at several concentrations.

One test concerns 7G8. Summed up: (§1)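 Readout was DNA-dye fluorescence from lysed cultures, ex 485/em 535 nm. Parasitized red cells had grown 72 h with compound; data scaled between 0.29 uM artemisinin and DMSO wells and corrected using vehicle-only plates.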
The next test deals with AA1029. Summed up:
as §1

Another test has as its system AS120. In outline:
as §1

In a further test the test system is ATS189. Summed up:
as §1

In a further test the test system is ATS95. In outline:
as §1

The test system of the next test is C2A. Summed up:
as §1

The next test has as its system CP185. Summed up:
as §1

In a further test the test system is CP191. In outline:
as §1

A further test concerns CP192. In outline: as §1
The test system of a further test is CP194. In outline: as §1
Another test concerns CP201. In outline:
as §1

Another test has as its system CP203. In outline: as §1
For the next test, the system named is CP211. Summed up: as §1
The next test concerns CP215. In outline: as §1
The test system of a further test is CP217. In outline:
as §1

The subject of the next test is CP237. Summed up:
as §1

The subject of a further test is CP238. Summed up: as §1
The test system of the next test is CP247. In outline: as §1
The next test deals with CP250. Summed up: as §1
Another test has as its system CP252. Summed up: as §1

Inconclusive results are not listed. Active and inactive are the calls of the source. Calls come from the whole dose curve; as a rule, active = well fitted inhibition curve with a large enough effect; inconclusive = small, poorly fitted or top-dose-only effect; inactive = flat fitted curve, though single readings scatter.
Potency is the fitted concentration of half-maximal effect.

For `N[C@H](CC(=O)O)C(=O)O`, the Potency entry in the test with 7G8, with AA1029, in the test with AS120, in the test with ATS189, in the test with ATS95 and in the test on C2A was “inactive” each time. Moreover, the Potency entry with CP185, with CP191, with CP192, with CP194, with CP201 and in the test on CP203 was “inactive” each time. Moreover, the Potency entry in the test with CP211, in the test with CP215, in the test on CP217, in the test with CP237, in the test on CP238 and with CP247 was “inactive” each time. Besides, the Potency result with CP250 and in the test with CP252 was “inactive” in each case.

Regarding `O=[n+]1ccn([O-])c2ccccc21`, the Potency result with 7G8, in the test with AA1029, with AS120, in the test with ATS189, with ATS95 and with C2A was “inactive” each time. Besides, the Potency entry in the test with CP185, in the test with CP191, in the test with CP192, with CP194, in the test with CP201 and in the test with CP203 was “inactive” each time. Besides, the Potency result in the test on CP211, in the test with CP215, in the test with CP217, with CP237, in the test with CP238 and in the test with CP247 was “inactive” in each case. In addition, the Potency result with CP250 and with CP252 was “inactive” throughout.

For the molecule `CC(=O)Nc1ccc(OC(C)=O)cc1`, the Potency result in the test on 7G8, in the test with AA1029, in the test with AS120, with ATS189, in the test with ATS95 and in the test on C2A was “inactive” in each case. Moreover, the Potency entry in the test on CP185, in the test on CP191, in the test on CP192, in the test on CP194, in the test with CP201 and in the test with CP203 was “inactive” throughout. Further, the Potency result in the test on CP211, in the test with CP215, with CP217, in the test on CP237, in the test with CP238 and in the test on CP247 was “inactive” in each case. Besides, the Potency entry with CP250 and in the test with CP252 was “inactive” throughout.

In the case of `O=C(O)/C=C/C(=O)Nc1ccc(S(=O)(=O)Nc2nccs2)cc1`, the Potency result with 7G8, in the test with AA1029, with AS120, in the test on ATS189, with ATS95 and in the test on C2A was “inactive” throughout. In addition, the Potency entry with CP185, with CP191, with CP192, with CP194, in the test with CP201 and in the test on CP203 was “inactive” in each case. Also, the Potency entry in the test on CP211, with CP215, with CP217, in the test with CP237, in the test on CP238 and in the test on CP247 was “inactive” throughout. The Potency entry in the test with CP250 and with CP252 was “inactive” in each case.

As for `COc1ccc2c(c1)OC(C)(C)C(c1ccccc1)C2c1ccc(OCCN2CCCC2)cc1` (centres undefined), the Potency with 7G8 was 2.82 µM (active); in the test with AA1029 it was 3.55 µM (active); in the test on AS120, 3.16 µM (active); in the test with ATS189, 3.55 µM (active); with ATS95, 5.01 µM (active); in the test on C2A, 4.47 µM (active). Also, the Potency in the test on CP185 was 3.98 µM (active); in the test with CP191, 2.51 µM (active); with CP192, 10.7 µM (active); in the test with CP194 it was 6.75 µM (active); in the test on CP201 it was 5.36 µM (active); in the test with CP203 it was 12 µM (active). In addition, the Potency with CP211 is 10.7 µM (active); with CP215 it was 9.53 µM (active); with CP217 it was 3.16 µM (active); in the test on CP237 it was 3.98 µM (active); with CP238, 11.2 µM (active); in the test on CP247, 2.51 µM (active). Also, the values for the Potency in the test on CP250 and in the test with CP252 were 4.47 µM (active) and 3.98 µM (active), respectively.

Regarding `Cc1ccccn1`, the Potency entry with 7G8, in the test on AA1029, in the test on AS120, in the test on ATS189, in the test with ATS95 and in the test on C2A was “inactive” in each case. Also, the Potency result in the test with CP185, in the test with CP191, in the test on CP192, in the test on CP194, with CP201 and with CP203 was “inactive” each time. The Potency entry in the test with CP211, with CP215, in the test with CP217, in the test with CP237, with CP238 and with CP247 was “inactive” throughout. The Potency result in the test on CP250 and in the test on CP252 was “inactive” in each case.

Consider `C=C(C)C1CC=C(C)CC1` (centres undefined), for which the Potency result with 7G8, in the test on AA1029, in the test on AS120, with ATS189, in the test on ATS95 and with C2A was “inactive” in each case. Besides, the Potency entry in the test with CP185, in the test on CP191, in the test on CP192, in the test on CP194, in the test with CP201 and in the test on CP203 was “inactive” each time. The Potency result in the test with CP211, in the test with CP215, in the test on CP217, in the test with CP237, in the test with CP238 and with CP247 was “inactive” each time. Besides, the Potency entry in the test with CP250 and in the test on CP252 was “inactive” throughout.

As to `Nc1ncnc2c1ncn2[C@H]1CC[C@@H](CO)O1`, the Potency entry in the test on 7G8, in the test on AA1029, with AS120, with ATS189, with ATS95 and with C2A was “inactive” throughout. Also, the Potency result in the test on CP185, in the test on CP191, in the test on CP192, in the test on CP194, in the test with CP201 and with CP203 was “inactive” each time. Moreover, the Potency result in the test with CP211, in the test with CP215, in the test with CP217, in the test on CP237, in the test on CP238 and with CP247 was “inactive” each time. In addition, the Potency entry with CP250 and in the test with CP252 was “inactive” in each case.

`CCCCCCOC(=O)c1cccnc1`: the Potency result in the test on 7G8, with AA1029, with AS120, with ATS189, with ATS95 and in the test on C2A was “inactive” in each case. Besides, the Potency result in the test on CP185, in the test on CP191, in the test on CP192, in the test with CP194, in the test with CP201 and with CP203 was “inactive” each time. In addition, the Potency entry in the test with CP211, in the test with CP215, in the test with CP217, in the test with CP237, in the test on CP238 and in the test with CP247 was “inactive” in each case. Also, the Potency entry in the test on CP250 and in the test with CP252 was “inactive” each time.

In the case of `CC/C=C\C/C=C\C/C=C\C/C=C\C/C=C\C/C=C\CCC(=O)O`, the Potency in the test on 7G8 is 12.6 µM (active). Besides, the Potency entry in the test with AA1029, with AS120, in the test with ATS189, with ATS95, in the test with C2A and with CP185 was “inactive” each time. Also, the Potency result in the test with CP191, in the test on CP192, in the test on CP194, with CP201, in the test on CP203 and with CP211 was “inactive” throughout. The Potency entry with CP215, with CP217, in the test with CP237, with CP238, in the test with CP247 and in the test on CP250 was “inactive” throughout. For the same molecule, the Potency entry with CP252 was “inactive”.

In the case of `CC(C)c1ncc([N+](=O)[O-])n1C`, the Potency entry in the test on 7G8, with AA1029, with AS120, in the test on ATS189, in the test on ATS95 and in the test with C2A was “inactive” throughout. Also, the Potency entry in the test with CP185, with CP191, in the test on CP192, with CP194, in the test with CP201 and with CP203 was “inactive” in each case. The Potency entry in the test with CP211, in the test with CP215, in the test with CP217, in the test with CP237, with CP238 and in the test on CP247 was “inactive” in each case. Moreover, the Potency result in the test with CP250 and in the test with CP252 was “inactive” in each case.

Regarding `CC1CC(O)CC(C)(C)C1` (centres undefined), the Potency result in the test on 7G8, in the test with AA1029, in the test on AS120, in the test on ATS189, with ATS95 and in the test with C2A was “inactive” throughout. Besides, the Potency entry with CP185, in the test with CP191, in the test with CP192, with CP194, in the test on CP201 and in the test on CP203 was “inactive” in each case. Further, the Potency result in the test on CP211, in the test on CP215, with CP217, in the test with CP237, with CP238 and in the test on CP247 was “inactive” each time. The Potency entry in the test on CP250 and in the test with CP252 was “inactive” in each case.

As to `CC1(C)S[C@@H]2[C@H](NC(=O)C3(N)CCCCC3)C(=O)N2[C@H]1C(=O)O`, the Potency entry in the test on 7G8, in the test with AA1029, in the test on AS120, in the test with ATS189, with ATS95 and with C2A was “inactive” in each case. The Potency result in the test with CP185, in the test with CP191, with CP192, in the test on CP194, with CP201 and in the test on CP203 was “inactive” in each case. Besides, the Potency result with CP211, with CP215, with CP217, in the test with CP237, with CP238 and in the test with CP247 was “inactive” throughout. Moreover, the Potency result in the test with CP250 and with CP252 was “inactive” throughout.

With `Cc1ncc(C[n+]2csc(CCOP(=O)(O)O)c2C)c(N)n1`, the Potency result in the test on 7G8, in the test on AA1029, in the test with AS120, in the test with ATS189, in the test on ATS95 and in the test on C2A was “inactive” each time. For the same molecule, the Potency entry in the test on CP185, with CP191, with CP192, with CP194, in the test on CP201 and in the test on CP203 was “inactive” each time. Moreover, the Potency result in the test with CP211, with CP215, with CP217, in the test on CP237, with CP238 and in the test with CP247 was “inactive” each time. Moreover, the Potency entry with CP252 is “inactive”.

Regarding `C=CC(=O)O`, the Potency result with 7G8, in the test on AA1029, in the test on AS120, in the test on ATS189, in the test on ATS95 and in the test on C2A was “inactive” throughout. In addition, the Potency result in the test with CP185, in the test on CP191, with CP192, in the test with CP194, with CP201 and in the test with CP203 was “inactive” each time. Further, the Potency result in the test with CP211, in the test on CP215, in the test on CP217, in the test on CP237, in the test on CP238 and in the test with CP247 was “inactive” throughout. In addition, the Potency result in the test with CP250 and with CP252 was “inactive” throughout.
